Bioassay records (PubChem)
eLon inh = inhibits E. coli Lon protease | P0A9M0 | purified E. coli Lon protease, fluorescence polarization | inhibition, % at 7.94 µM | 0.42% of 360,000 active; in the data active = inhibition above about 13%, passing the limit was not always enough;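 also: 0% = enzyme with probe and DMSO and 100% = no enzyme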
Target sequence (P0A9M0 whole entry, looked up): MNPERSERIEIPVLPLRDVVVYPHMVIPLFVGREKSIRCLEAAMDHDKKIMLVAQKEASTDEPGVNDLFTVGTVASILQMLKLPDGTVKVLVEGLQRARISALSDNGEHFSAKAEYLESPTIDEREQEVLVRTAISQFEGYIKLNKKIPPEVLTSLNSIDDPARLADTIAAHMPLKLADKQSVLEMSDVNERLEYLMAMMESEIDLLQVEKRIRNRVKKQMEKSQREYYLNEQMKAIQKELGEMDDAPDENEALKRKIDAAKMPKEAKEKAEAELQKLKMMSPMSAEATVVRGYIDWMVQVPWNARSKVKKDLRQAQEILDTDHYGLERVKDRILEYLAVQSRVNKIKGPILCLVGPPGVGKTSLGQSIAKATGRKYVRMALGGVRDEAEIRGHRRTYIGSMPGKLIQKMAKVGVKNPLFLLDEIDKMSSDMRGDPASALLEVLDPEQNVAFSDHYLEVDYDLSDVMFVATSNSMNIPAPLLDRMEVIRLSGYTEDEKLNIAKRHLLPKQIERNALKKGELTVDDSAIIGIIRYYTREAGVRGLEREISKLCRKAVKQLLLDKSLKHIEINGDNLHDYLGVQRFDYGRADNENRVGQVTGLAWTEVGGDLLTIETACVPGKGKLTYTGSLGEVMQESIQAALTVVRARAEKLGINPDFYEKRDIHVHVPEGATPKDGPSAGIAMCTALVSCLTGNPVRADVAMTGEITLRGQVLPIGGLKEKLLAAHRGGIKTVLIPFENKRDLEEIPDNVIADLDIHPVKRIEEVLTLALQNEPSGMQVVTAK
RTF Ca sens act = increases calcium sensitivity of human cardiac regulated thin filaments; IANBD-labeled TnC RTF fluorescence at EC20 calcium; 0% EC20 calcium, 100% full calcium; activation, % at 7.2 µM; 0.24% of 340,000 active;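 active = activation above the mean over all tested compounds plus 3 SD, cut at about 30% in these data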;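 also: rise in fluorescence read as greater calcium sensitivity of cardiac thin filaments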
GLD-1 RNA inh = GLD-1-TGE RNA interaction inhibition (C. elegans); inhibition, % at 5.96 µM; AID 2280; purified GLD-1 + fluorescein TGE RNA, fluorescence polarization; 0.44% of 320,000 active; Q17339;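 active = percent inhibition above a per-plate cutoff, the plate mean of test compounds plus 3 SD, cut at about 30% in these data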;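 also: 0% = DMSO wells with GLD-1 and probe and 100% = wells lacking GLD-1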
Bcl-xL primary = blocks human Bcl-xL binding to Bim BH3 peptide. inhibition, % at 10.9 µM. 0.7% of 320,000 active. GST-Bcl-xL / FITC-Bim BH3 peptide fluorescence polarization. Q07817. AID 2129;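 active = inhibition above the mean of all tested compounds plus 3 SD, cutoff set per campaign, cut at about 30% in these data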;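 also: 0% = DMSO wells and 100% = unlabeled Bim-BH3 peptide competitor; inhibitors lower millipolarization by displacing the labeled peptide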
RTF Ca sens inh = cardiac RTF calcium desensitization | P19429+P45379 | IANBD-labeled cardiac RTF, Ca2+ fluorescence | inhibition, % at 7.15 µM | 0.12% of 340,000 active;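 active = inhibition above the mean inhibition of all tested compounds plus 3 SD, cut at about 17% in these data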;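 also: assay run at fixed EC70 calcium of 1.6 mM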
eLon confirm = confirmation of E. coli Lon protease inhibitors. AID 602230. purified E. coli Lon, fluorescence polarization. inhibition, % at 7.94 µM. shares compounds with eLon inh. 31% of 1,400 active; in the data active = inhibition above about 16%;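 also: 0% = enzyme with probe and DMSO and 100% = no enzyme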
Active calls of the source: *; . = no result given; + = active, no number. Sampled rows, rich in hits. Any-hit rate of the full collection: about 1.2%.

SMILES	eLon inh	RTF Ca sens act	GLD-1 RNA inh	Bcl-xL primary	RTF Ca sens inh	eLon confirm
CC(Oc1ccc2c(c1)c1ccnc3c4ccccc4c(=O)n2c13)C(=O)NCCN1CCOCC1 (stereo not given)	-4	5	5	1	-8	.
CC1CCN(c2ccc3c(c2)S(=O)(=O)c2cccc(C(=O)NC[C@@H]4CCCO4)c2C3=O)CC1	-90	6	-17	.	-21	.
CCc1nc(Sc2nnnn2-c2ccccc2)c2c3c(sc2n1)CCCC3	6	-8	1	3	5	.
O=c1oc2c3c4c(cc2s1)CCCN4CCC3	46*	8	76*	130*	-17	45*
CCN1CCN(CC(=O)Nc2cc(C)on2)CC1	-15	1	-5	1	4	.
CCCCn1c(NC(C)=O)c(C#N)c2nc3ccccc3nc21	23*	-2	-7	-4	-3	-9
CC(C)(C)OC(=O)NC(Cc1ccccc1)C(=O)N1CCC(C(=O)NCC(=O)Nc2ccc(F)cc2)CC1 (stereo not given)	22*	1	57*	105*	-14	43*
O=C(NCc1ccccn1)C(=O)NCC(c1ccco1)N1CCOCC1 (stereo not given)	2	-3	10	4	-20	.
CSC1=NC(=O)/C(=C/c2ccc(SC)cc2)S1	25*	2	-5	4	-6	-4
O=C(C1=NN[C@@H]2C(=O)N(c3cccc(F)c3)C(=O)[C@H]12)c1ccc2ccccc2n1	-8	-1	-1	2	-4	.
COc1cccc(C2=CC(=O)CC(C)(C)C2=O)c1	12*	.	.	.	.	-13
CCCN1C(=O)/C(=C/c2c(NCCCOC(C)C)nc3c(C)cccn3c2=O)SC1=S	-92	12	-61	-54	-21	.
CCC(=O)NCCn1c(C)cc2ccccc21	5	2	25	19	-8	.
Nc1cccc2c(O)cc(S(=O)(=O)O)cc12	65*	-12	.	.	15	12
COc1ccc(Cl)cc1S(=O)(=O)N1CCC(C(=O)NCC2CCCO2)CC1 (stereo not given)	-13	-4	-3	4	6	.
CCC12CC3CC(C1)CC(C(=O)O)(C3)C2	-9	2	4	7	-7	.
COCCNC(=O)c1c[nH]c2ccc(S(=O)(=O)Nc3ccccc3F)cc2c1=O	18*	-2	-4	9	-1	9
Cc1cccn2c(=O)c(C=C(C#N)C#N)c(N3CCN(c4ccccc4)CC3)nc12	11	2	.	.	-6	.
Cc1nc(C)c(C(=O)N/N=C/c2c[nH]c3ccccc23)s1	-3	-4	2	6	-5	.
Cc1cc(Br)cn2c(Cc3ccsc3)c(C3CCCCC3)nc12	50*	.	.	.	.	53*
Oc1cc(Nc2cccnc2)cc2cccnc12	-1	-1	4	.	10	.
CCOC(=O)c1c(N)sc(N)c1C(=O)OCC	-1	4	4	13	-29	.
COc1ccc(C(NC(=O)CNC(C)=O)C(=O)Nc2ccc3c(c2)OCCO3)cc1 (stereo not given)	14*	0	4	5	-4	-22
Cc1cc(NC(=O)c2coc(=O)c(Br)c2)ccc1C(C)C	24*	.	1	4	.	19*
COC(=O)N/N=C\c1cc2c(cc1Br)OCO2	18*	5	-8	-1	4	-6
SMILES	eLon inh	RTF Ca sens act	GLD-1 RNA inh	Bcl-xL primary	RTF Ca sens inh	eLon confirm
CC1CCCN(C(=O)C(=O)c2cn(CC(=O)N3CCCCCC3)c3ccccc23)C1 (stereo not given)	21*	1	4	8	-1	10
CCN(CC)CCCNc1ccc2ncn3c4ccc(O)cc4c(=O)c1c23	+	292*	.	.	-340	+
c1cc(-c2ccoc2)n2ccnc2c1	73*	.	.	.	.	13
CCN(c1c(C)n(C)n(-c2ccccc2)c1=O)S(C)(=O)=O	69*	0	8	4	-18	-22
CC(=O)c1ccc2c(c1)c(C#N)c1ccccc1[n+]2[O-]	96*	23	.	.	-18	88*
Cc1cc(Br)cn2c(Cc3ccsc3)c(C(C)(C)C)nc12	80*	.	.	.	.	71*
Cc1nc2sc(C(c3ccc(Cl)cc3)N3CCN(CCO)CC3)c(O)n2n1 (stereo not given)	7	10	3	-2	0	.
